# D2 PAM-1 = potentiates the human D2 dopamine receptor allosterically; 0.23% of 360,000 active; potentiation, % (concentration not given with the values); P14416; DiscoveRx D2 beta-arrestin cells, luminescence, 90 min; 100% = 57 uM dopamine signal; in the data active means potentiation above about 50%
# Target sequence (P14416 whole entry, looked up): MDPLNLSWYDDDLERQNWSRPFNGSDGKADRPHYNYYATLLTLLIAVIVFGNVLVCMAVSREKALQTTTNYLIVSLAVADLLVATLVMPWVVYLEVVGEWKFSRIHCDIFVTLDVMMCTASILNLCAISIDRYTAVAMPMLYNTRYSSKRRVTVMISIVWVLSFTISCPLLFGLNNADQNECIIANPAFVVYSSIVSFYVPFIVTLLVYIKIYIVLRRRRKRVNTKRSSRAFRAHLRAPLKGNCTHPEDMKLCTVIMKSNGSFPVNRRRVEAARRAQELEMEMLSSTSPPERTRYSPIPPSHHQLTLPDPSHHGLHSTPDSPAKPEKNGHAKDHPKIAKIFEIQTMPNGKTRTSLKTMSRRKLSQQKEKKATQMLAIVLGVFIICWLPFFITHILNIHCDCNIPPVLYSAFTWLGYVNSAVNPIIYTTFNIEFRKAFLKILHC
#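 PathHunter D2 cells, attached overnight at 37 deg C, received compound in DMSO plus dopamine at EC20 (50 nM final) for 90 min at 37 deg C. Beta-arrestin recruitment was read as luminescence after 1 h with detection reagent at ambient temperature.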
# D2 ag-1 = activates the human D2 dopamine receptor; P14416; HEK293 T-REx D2 cells, calcium flux agonist mode; activation, % at 2 µM; 0.53% of 340,000 active;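 active means activation over 3 SD above normal in the single-dose calcium agonist read, cut at about 30% in these data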; further: 0% is about no effect
#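 In this primary screen, compounds producing a positive calcium signal within 180 s of addition to tetracycline-induced, force-coupled HEK293 Trex D2 cells are flagged; cells are dye-loaded with a no-wash calcium kit beforehand.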
# D2 antagonist = antagonizes the human D2 dopamine receptor; 2% of 340,000 active; inhibition, % at 10 µM; HEK293 TREx D2 cells, calcium flux, dopamine EC80; P14416; in the data active means inhibition above about 30%; inactive means below that, where a call was filed; further: 0% is about no effect
#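 Antagonism is scored as inhibition of an EC80 dopamine-evoked calcium signal in a force-coupled, tetracycline-inducible HEK293 T-REx D2 line, with compound present 180 s before agonist.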
# D2 ag-2 = activates the human D2 dopamine receptor; DiscoveRx PathHunter D2 beta-arrestin, luminescence, 90 min; 100% = 57 uM dopamine signal; AID 624465; activation, % (concentration not given with the values); 0.084% of 360,000 active; P14416; in the data active means activation above about 40%
#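 Agonist mode: compounds alone added to overnight-plated D2 PathHunter cells for 90 min at 37 C, with 57 uM final dopamine (EC100) defining full response. Beta-arrestin recruitment detected by chemiluminescent reagent, read after 1 h at ambient temperature.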
# D2 PAM-2 = positive allosteric modulators of human D2 dopamine receptor. HEK293 T-REx D2, calcium flux, EC20 dopamine potentiation. potentiation, % at 10 µM. 0.34% of 340,000 active. AID 485347;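 active means potentiation over 3 SD above the plate norm, cut at about 30% in these data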; further: 0% is about no effect
#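 Tetracycline-induced HEK293 T-REx cells force-coupled to calcium signalling expressed D2; compounds were pin-added after a 10 s baseline, read kinetically 180 s, then an EC20 dopamine challenge followed with a further 180 s calcium read.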
# * = called active by the depositor; ? = inconclusive; nt = no result shown; ! = a repeat was not active. The list is not random: actives were taken first. Their share in the collection is about 2.4%.
SMILES,D2 PAM-1,D2 ag-1,D2 antagonist,D2 ag-2,D2 PAM-2
CCOC(=O)N1CCN(Cc2c(NC(=O)c3ccco3)sc(C)c2C)CC1,-4,0,7,4,nt
CC1CCCN(CCCNC(=O)c2coc3nc4ccccc4nc23)C1 (configuration not stated),-31,0,33*,-3,-4
C/C(=N\NC(=O)c1ccc(C(=O)N/N=C(\C)c2ccco2)o1)c1ccco1,0,1,-28,-1,8
CCn1nnnc1-c1ccc(OC)c(S(=O)(=O)Nc2ccc(C)c(C)c2)c1,-19,0,-18,2,-2
Cc1ccccc1-c1noc(-c2ccc(N3CCN(C)CC3)c([N+](=O)[O-])c2)n1,nt,-1,nt,nt,-6
CCOc1ccccc1N1CCN(CC(O)COC2CCCc3ccccc32)CC1 (configuration not stated),-7,6,78*,-1,-34
COCCn1c(C)cc(C(=O)Cn2nc(C(=O)O)c3ccccc3c2=O)c1C,-8,1,32*,3,-1
CCN(CC)c1ccc(NS(=O)(=O)c2cc(-c3onc(C)c3C)ccc2OC)c(C)c1,nt,0,nt,nt,1
CCOc1ccc(NC(=O)C23CC4CC(C2)CC(c2ccccc2)(C4)C3)cc1,8,0,31*,-3,-7
CCOC(=O)CSc1nnc(CNC(=O)c2cccc(C)c2)n1C,0,0,35*,?,4
CCc1nnc(SCC(=O)Nc2cc(Cl)c(OC)cc2OC)c2cc3oc(C)cc3n12,nt,-1,nt,nt,-18
O=C(c1cccs1)N1CCN(c2ccccc2)CC1,-4,0,31*,-2,-2
COc1ccc(N=C2S/C(=C\c3cc(C)n(C)c3C)C(=O)N2CC(C)C)cc1,-8,0,13,-8,11
COc1ccc(Cl)cc1NC(=O)Cn1cc(S(=O)(=O)Cc2cccc(Cl)c2)c2ccccc21,nt,1,nt,nt,-7
CC1CCN(C(=O)COC(=O)c2cccc(S(=O)(=O)N(C)c3ccccc3)c2)CC1,5,5,43*,2,1
Cc1ccc(CCNC(=O)c2ccc3c(c2)N(Cc2ccccc2F)C(=O)c2ccccc2S3=O)cc1 (configuration not stated),nt,1,nt,nt,-4
Cc1ccccc1CNC(=O)Nc1ccc2c(c1)N(C)C(=O)c1ccccc1S2,nt,1,nt,nt,2
CC1CCN(CCc2nc3cc(NS(=O)(=O)c4ccccc4)ccc3n2C)CC1,-47,1,30*,-5,-22
O=C(NCCc1nc2ccccc2[nH]1)c1cc([N+](=O)[O-])cc([N+](=O)[O-])c1,59*,-1,-10,14,7
O=C(c1ccc2nc[nH]c2c1)N1CCc2ccccc2C1,-8,-1,35*,-3,-3
O=C1CCCCCN1CSc1nc2ccccc2s1,-6,-2,3,-4,36*
Cc1ccc(NC(=O)CN(C)S(=O)(=O)c2ccc3c(c2)n(C)c(=O)c(=O)n3C)c(C)c1,-6,-1,1,-5,0
Cc1ccc(-c2nnc(-c3ccc4c(c3)OCO4)o2)cc1,-10,5,-12,-3,17
CCOC(=O)c1c(NC(=O)COC(=O)c2ccc(O)cc2)sc(C(=O)N(C)C)c1C,-5,0,-9,0,36*
Cc1cc(C)n(-c2ccc(C(=O)OCC(=O)N(CC(C)C)C3CCS(=O)(=O)C3)cc2)n1 (configuration not stated),5,-1,51*,-1,-2
SMILES,D2 PAM-1,D2 ag-1,D2 antagonist,D2 ag-2,D2 PAM-2
CC(C)OC(=O)c1ccc(NC(=O)c2cncc(Br)c2)cc1,4,1,45*,1,4
CC1CCC(=NNC(=O)Cc2ccccc2)CC1 (configuration not stated),9,0,43*,1,-10
Cc1ccc(N2C(N)=C(C#N)C3(C(=O)N(C)c4ccccc43)C3=C2CC(C)(C)CC3=O)cc1Cl (configuration not stated),-2,1,-1,-1,-12
Cn1c(=O)c2sccc2n2c(CCCC(=O)Nc3ccc(F)cc3F)nnc12,-11,1,4,-2,32*
CC1CC(C)CN(CCCSc2ccccc2)C1 (configuration not stated),-38,0,25,-4,11
c1cc(CNc2ccc3c(c2)OCCO3)ccn1,15,2,-7,0,31*
COc1ccc(N2CCN(C(=O)CN3C(=O)COc4ccc(S(=O)(=O)N5CCC(C)CC5)cc43)CC2)cc1,nt,0,nt,nt,-23
COc1cc(CNc2ccc3[nH]c(=O)[nH]c3c2)cc(Br)c1OCc1ccccc1F,-2,1,-5,11,44*!
N#CCC(=N)N1CCN(c2cccc(Cl)c2)CC1,-22,1,63*,0,-15
CC(=O)O[C@]1(C(C)=O)CC[C@H]2[C@@H]3C=C(Cl)C4=CC(=O)CC[C@]4(C)[C@H]3CC[C@@]21C,-3,1,-5,-4,8
CC(C)(C)C(=O)Nc1cc(-c2cccc(Br)c2)nn1-c1ccccc1,nt,-1,nt,nt,-2
CS(=O)(=O)N1CCCC(C(=O)N2CCN(c3cccc(Cl)c3)CC2)C1 (configuration not stated),2,1,31*,4,6
C=CCNCCOCCSc1ccc(Cl)cc1,-28,0,32*,6,-20
CCN(CC)CCn1c(NCc2ccc3c(c2)OCO3)nc2ccccc21,-10,1,33*,-1,-20
CN1C(=O)Cc2cc(S(=O)(=O)NCc3ccc(Cl)cc3)ccc21,nt,0,nt,nt,13
O=C(CCN1CCN(C/C=C/c2ccccc2)CC1)Nc1ccccc1F,-15,3,-15,3,-2
CC(=O)c1ccc(N2CCN(C(=O)Cn3ncc4c3-c3ccccc3OC4)CC2)cc1,nt,2,nt,nt,-20
O=C(Nc1cccnc1Cl)c1cc(-c2ccc(F)cc2)on1,-7,0,-3,-2,34*
COc1ccc(S(=O)(=O)Nc2ccc3c(c2)N(C(C)=O)CCC3)cc1F,nt,1,nt,nt,-4
CCc1ccccc1-n1c(-c2ccncc2)n[nH]c1=S,-16,0,70*,-2,9
O=C(Nc1nc2ccc(S(=O)(=O)N3CCCC3)cc2s1)c1cccs1,-28,0,-21,-2,6
COc1ccc(N2CCN(C(=O)c3cccn3-c3nnc(N4CCCC4)s3)CC2)cc1,nt,0,nt,nt,12
O=C(COC(=O)C1(c2ccccc2)CC1)N1CCN(c2ccc(F)cc2)CC1,-11,0,35*,-1,15
Nc1c(C(=O)c2cccs2)oc2ccccc12,-6,0,-10,-2,-6

# Screening results deposited in PubChem BioAssay by National Center for Advancing Translational Sciences (NCATS).
